Laboratory results: the supplement of paper PMC6555819

Legend:
Assay in all cases: PBM binding z-score (relative to random genomic background probes); higher = stronger binding; sequences stand for … in GC…GCGATTGACAGCGTAGAATGAAGG
[1] = test system: PPARg:RXRa DBDmut IVT, anti-RXR (DBD mutation: RXRa K156A/R161A, NR concentration 270 nM, RXRa partner concentration 90 nM)
In short: (§1)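 The probes on custom Agilent 4×180K protein-binding microarrays were double-stranded, with 34-nt variable regions bearing direct-repeat seeds, single-nucleotide variants, half-site ablations and random human genomic background sequences. Incubation lasted 1 h with ligand-free nuclear receptor dimers in PBS pH 7.4, 2% milk, 0.02% Triton X-100, 1 mM DTT, 0.2 mg/mL BSA and 0.4 mg/ml salmon testes DNA. Antibodies against each partner (one per run) detected bound dimers, and fluorescence scans were regression-normalized. Binding z-scores take the random background probes as reference.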

[2] = test system: PPARg:RXRa IVT, anti-PPARg (NR concentration 270 nM, RXRa partner concentration 90 nM)
In short: as §1

[3] = test system: PPARg DBDmut:RXRa IVT, anti-PPARg (DBD mutation: PPARg1 K132A/R137A, NR concentration 270 nM, RXRa partner concentration 90 nM)
In short: as §1

[4] = test system: PPARg DBDmut IVT, anti-PPARg (DBD mutation: PPARg1 K132A/R137A, NR concentration 270 nM)
In short: as §1

[5] = test system: PPARg homodimer (NR concentration 180 nM)
In short: as §1

[6] = test system: PXR:RXRa (NR concentration 270 nM, RXRa partner concentration 90 nM)
In short: as §1

[7] = test system: PXR homodimer (NR concentration 270 nM)
In short: as §1

[8] = test system: RARa:RXR (NR concentration 270 nM, RXRa partner concentration 90 nM)
In short: as §1

[9] = test system: RARa homodimer (NR concentration 270 nM)
In short: as §1

[10] = test system: RARb:RXRa (NR concentration 270 nM, RXRa partner concentration 90 nM)
In short: as §1

Sequence | PBM binding z-score [1] | PBM binding z-score [2] | PBM binding z-score [3] | PBM binding z-score [4] | PBM binding z-score [5] | PBM binding z-score [6] | PBM binding z-score [7] | PBM binding z-score [8] | PBM binding z-score [9] | PBM binding z-score [10]
TCTACTAGGTCAACGATGGTCAGCTAATCTGCTA | 7.66 | 7.96 | 1.25 | 1.79 | 1.93 | 1.93 | 0.246 | 2.54 | 1.28 | 4.23
TAGCCTAGGTGAGATCGGGCCAGTATACGCTATA | 0.128 | 1.07 | -0.934 | -1.25 | -0.915 | -0.281 | -0.98 | 0.347 | -1.23 | -0.0511
TAGCCTAGGTAAGATCGGGCCAGTATACGCTATA | -0.504 | -0.0138 | -2.06 | -1.02 | -0.948 | -0.638 | -0.73 | -0.261 | -1.46 | -1.22
CCTGCTAGGTCAATGGTAAGCTAAAGCAGCTCGC | 4.33 | 3.43 | -1.49 | -0.489 | 1.05 | 0.564 | -0.596 | 1.5 | -0.463 | 3.79
GCATATAGATAATACAAGGTGAAAGTCCGATTGT | 0.0768 | 0.523 | 1.29 | 0.755 | 0.731 | 0.197 | 0.246 | 0.795 | 0.194 | 0.165
GCGACTGCGGCAAAGCAGGTTACCATAAGGTTGG | -0.386 | -0.26 | -0.756 | -1.23 | -0.726 | -0.186 | -0.666 | 0.143 | -1.11 | -0.06
CGAACTAGGTCATCCAGGATAGTGAATACATTGA | 7.97 | 8.31 | 1.76 | 1.58 | 1.43 | 1.54 | 0.608 | 2.18 | 1.13 | 3.78
CGTCCAAGGTCGATGCTAGGTCAGTGAAAGCATT | 0.324 | 0.816 | -0.113 | -0.767 | 1.54 | 2.04 | 0.704 | 2.49 | -0.458 | 2.92
GATACAGGCTCAAGGCCAGAGTACGCGTATTGAT | -0.731 | -0.511 | -0.646 | -1.16 | -1.02 | -0.534 | 0.0448 | -0.806 | -0.764 | -0.0838
GCGCGGAGGACAAGGTCAGAGCTTTGTCCGTAGA | -0.241 | 0.514 | -1.67 | -1.56 | 0.0737 | 1.5 | -0.325 | 2.13 | -1.01 | 3.4
TCTAGCAGGCCGGAGGGTCACTCAAGAGGTACGG | 0.524 | -0.0805 | -0.889 | -1.31 | 0.278 | 0.98 | -0.311 | 1.65 | -0.429 | 1.74
CCTATTAGTTGACTATAAGGGCAACCGAAGCTCG | 0.032 | 0.399 | 0.358 | 0.398 | 0.891 | 0.229 | 0.676 | 0.501 | 1.22 | 1.25
